# What was measured:
# Details in all cases: concentration: 1 μM, replicates: in singlicate; n = 1
# [1] = tested on: T1, ERK4
# T1 construct: gene MAPK4
# [2] = tested on: T2, ERK5
# T2 construct: gene MAPK7
# [3] = tested on: T3, ERK8
# T3 construct: gene MAPK15
# [4] = tested on: ERN1
# [5] = tested on: T4, FAK
# T4 construct: gene PTK2
# [6] = tested on: FER
# [7] = tested on: FES
# [8] = tested on: FGFR1
# [9] = tested on: FGFR2
# [10] = tested on: FGFR3
# [11] = tested on: FGFR4
# [12] = tested on: FGR
# [13] = tested on: FLT1
# [14] = tested on: FLT3-autoinhibited
# [15] = tested on: FLT3
# [16] = tested on: FLT4
# [17] = tested on: FRK
# [18] = tested on: FYN
# [19] = tested on: GAK
# [20] = tested on: T5, GCN2(Kin.Dom.2,S808G)
# T5 construct: gene EIF2AK4
# 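Note: KINOMEscan kinase panel screen.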
smiles,measurement,setting,value
Cl.Fc1ccccc1COc1ccc(Nc2ncnc3ccc(-c4nnc(C(F)(F)F)o4)cc23)cc1Cl [GW424170],%Inh,[1],13%
same,%Inh,[2],0%
same,%Inh,[3],0%
same,%Inh,[4],2%
same,%Inh,[5],0%
same,%Inh,[6],18%
same,%Inh,[7],0%
same,%Inh,[8],0%
same,%Inh,[9],0%
same,%Inh,[10],8%
same,%Inh,[11],0%
same,%Inh,[12],6%
same,%Inh,[13],18%
same,%Inh,[14],0%
same,%Inh,[15],0%
same,%Inh,[16],3%
same,%Inh,[17],0%
same,%Inh,[18],0%
same,%Inh,[19],0%
same,%Inh,[20],0%
Fc1ccc(-c2ncn(CCCNCc3ccccc3)c2-c2ccncc2)cc1,%Inh,[1],14%
same,%Inh,[2],0%
same,%Inh,[3],13%
same,%Inh,[4],14%
same,%Inh,[5],0%
same,%Inh,[6],13%
same,%Inh,[7],23%
same,%Inh,[8],0%
same,%Inh,[9],0%
same,%Inh,[10],0%
same,%Inh,[11],0%
same,%Inh,[12],17%
same,%Inh,[13],0%
same,%Inh,[14],0%
same,%Inh,[15],0%
same,%Inh,[16],22%
same,%Inh,[17],0%
same,%Inh,[18],0%
same,%Inh,[19],0%
same,%Inh,[20],0%
COc1cc2c(Nc3cccc(NC(=O)c4ccccc4)c3)ncnc2cc1OCCCN1CCOCC1 [GSK223810],%Inh,[1],0%
same,%Inh,[2],0%
same,%Inh,[3],0%
same,%Inh,[4],23%
same,%Inh,[5],0%
same,%Inh,[6],0%
same,%Inh,[7],0%
same,%Inh,[8],18%
same,%Inh,[9],11%
same,%Inh,[10],22%
same,%Inh,[11],3%
same,%Inh,[12],0%
same,%Inh,[13],61%
same,%Inh,[14],0%
same,%Inh,[15],6%
same,%Inh,[16],28%
same,%Inh,[17],17%
same,%Inh,[18],24%
same,%Inh,[19],16%
same,%Inh,[20],0%
COc1ccc(Nc2nccc(N3CCC(NC(=O)Nc4ccc5c(c4)OCO5)C3)n2)cc1 (stereo not shown) [GSK1379745],%Inh,[1],0%
same,%Inh,[2],0%
same,%Inh,[3],48%
same,%Inh,[4],0%
same,%Inh,[5],1%
same,%Inh,[6],33%
same,%Inh,[7],18%
same,%Inh,[8],9%
same,%Inh,[9],1%
same,%Inh,[10],32%
same,%Inh,[11],4%
same,%Inh,[12],28%
same,%Inh,[13],37%
same,%Inh,[14],0%
same,%Inh,[15],45%
same,%Inh,[16],12%
same,%Inh,[17],14%
same,%Inh,[18],3%
same,%Inh,[19],11%
same,%Inh,[20],2%
COC(=O)c1c(-c2ccccc2)c2cc(Cl)ccc2c(=O)n1Cc1ccc(S(C)(=O)=O)cc1,%Inh,[1],3%
same,%Inh,[2],13%
same,%Inh,[3],6%
same,%Inh,[4],13%
same,%Inh,[5],4%
same,%Inh,[6],0%
same,%Inh,[7],3%
same,%Inh,[8],0%
same,%Inh,[9],8%
same,%Inh,[10],6%
same,%Inh,[11],6%
same,%Inh,[12],0%
same,%Inh,[13],0%
same,%Inh,[14],2%
same,%Inh,[15],0%
same,%Inh,[16],8%
same,%Inh,[17],22%
same,%Inh,[18],0%
same,%Inh,[19],100%
same,%Inh,[20],0%
O=C(NCCCN1CCCC1=O)c1cnc(NCc2cc(Cl)ccc2Cl)nc1NC1CCNCC1,%Inh,[1],0%
same,%Inh,[2],0%
same,%Inh,[3],17%
same,%Inh,[4],0%
same,%Inh,[5],0%
same,%Inh,[6],0%
same,%Inh,[7],0%
same,%Inh,[8],11%
same,%Inh,[9],14%
same,%Inh,[10],0%
same,%Inh,[11],0%
same,%Inh,[12],1%
same,%Inh,[13],0%
same,%Inh,[14],0%
same,%Inh,[15],0%
same,%Inh,[16],7%
same,%Inh,[17],0%
same,%Inh,[18],6%
same,%Inh,[19],0%
same,%Inh,[20],0%
Cl.c1ccc(Cn2ncc3cc(Nc4ncnc5ccccc45)ccc32)cc1 [GW273749],%Inh,[1],35%
same,%Inh,[2],0%
same,%Inh,[3],0%
same,%Inh,[4],34%
same,%Inh,[5],0%
same,%Inh,[6],13%
same,%Inh,[7],0%
same,%Inh,[8],0%
same,%Inh,[9],0%
same,%Inh,[10],0%
same,%Inh,[11],5%
same,%Inh,[12],31%
same,%Inh,[13],17%
same,%Inh,[14],7%
same,%Inh,[15],0%
same,%Inh,[16],8%
same,%Inh,[17],0%
same,%Inh,[18],36%
same,%Inh,[19],23%
same,%Inh,[20],0%
NC(=O)c1sc(-n2cnc3ccccc32)cc1OCc1ccccc1F [GSK1024306],%Inh,[1],0%
same,%Inh,[2],0%
same,%Inh,[3],26%
same,%Inh,[4],0%
same,%Inh,[5],0%
same,%Inh,[6],20%
same,%Inh,[7],0%
same,%Inh,[8],0%
same,%Inh,[9],0%
same,%Inh,[10],4%
same,%Inh,[11],19%
same,%Inh,[12],0%
same,%Inh,[13],40%
same,%Inh,[14],2%
same,%Inh,[15],0%
same,%Inh,[16],27%
same,%Inh,[17],11%
same,%Inh,[18],24%
same,%Inh,[19],24%
same,%Inh,[20],0%
